A selection: hits, their analogues and other compounds. The true share with any hit is near 4.3%.
esBAF inh: Bmi1 luciferase reporter increase in mESCs, primary screen, esBAF inhibitor project, mouse ES cells, Bmi1 luciferase knock-in, single point; 24 h; 100% = twice the neutral-well signal; reporter increase, % at 12.5 µM; 350,000 tested, 2% active; in the data active = activation above about 40%; inconclusive = no clear call, values can overlap the other calls;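 note: 0% = median of the plate's neutral control wells and 100% = double that signal; a rise in the Bmi1 reporter signal indicates esBAF inhibition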
AF4-AF9 inh: inhibitors of AF4 peptide binding to AF9, primary screen, biochemical, AlphaScreen, biotin-AF4 peptide, FLAG-AF9, single point; Protein AF-9 (Homo sapiens), P42568; AID 651704, 2012; inhibition, % at 10 µM; 350,000 tested, 0.47% active;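 active = every replicate reaching a set inhibition limit, whatever the replicate mean, cut at about 25% in these data; inconclusive = mean inhibition reaches that limit but some replicates miss it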;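 note: 0% = plate neutral control median and 100% = total signal loss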
FGF22 binding: binders of human FGF22 protein, primary screen, FGF22 synaptogenesis inhibitor project, biophysical, thermal shift, single point | 340,000 tested, 1.5% active | Fibroblast growth factor 22 (Homo sapiens), Q9HCT0 | AID 651658, 2012 | activity (Tm shift, normalised), % at 9.99 µM | recombinant FGF22 thermal shift, SYPRO orange fluorescence; percent of sucrose octasulfate shift, DMSO zero;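 active = mean Tm shift, scaled 0 neutral to 100 positive control, at about 1.3% or above, every replicate too, limit read from the data; inconclusive = no clear call, values can overlap the other calls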
Target sequence (Q9HCT0 whole entry, looked up): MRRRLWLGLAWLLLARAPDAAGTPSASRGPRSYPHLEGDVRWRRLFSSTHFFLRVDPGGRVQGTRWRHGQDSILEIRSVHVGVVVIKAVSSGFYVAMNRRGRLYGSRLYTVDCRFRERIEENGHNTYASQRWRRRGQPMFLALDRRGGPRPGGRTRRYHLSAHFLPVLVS
SMARCA2 act: SMARCA2 (BRM) function activators, primary screen, cell-based, luminescence, high throughput. activation, % at 9.1 µM. MG213 cells, MMTV-luciferase reporter, dexamethasone, overnight. 370,000 tested, 1% active; in the data active = activation above about 7.8%;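 note: 0% = vehicle wells and 100% = reference activator wells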
MITF TRPM1 HTS: activators of MITF-driven TRPM1 promoter reporter, primary screen, cell-based, SK-MEL-5, luciferase, single point; SK-MEL-5 TRPM1-promoter luciferase, 24 h; % of positive control, neutral wells = 0; activation, % at 12.5 µM; 300,000 tested, 0.75% active; AID 588334, 2011;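 active = mean activation of at least 80% with every replicate also reaching 80%; inconclusive = mean reaches 80% but some replicate falls short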;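 note: 0% = neutral control wells and 100% = parthenolide positive control wells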
Wnt act: Wnt/beta-catenin pathway activators, primary screen, cell-based, plate reader, single point. 300,000 tested, 1.2% active. Wnt/beta-catenin reporter cell assay, activator. AID 743398, 2014. activation, % at 9.35 µM; in the data active = activation above about 30%, passing the limit was not always enough; inconclusive = no clear call, values can overlap the other calls;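 note: 0% = neutral control wells and 100% = positive control wells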
The depositor's hits bear a star; u = inconclusive; x = no result shown.

SMILES	esBAF inh	AF4-AF9 inh	FGF22 binding	SMARCA2 act	MITF TRPM1 HTS	Wnt act
COc1ccc(N2CCN(C(=O)c3cccc(NC4=NC5CS(=O)(=O)CC5S4)c3)CC2)cc1 (stereo unspecified)	-4.6	-0.4	-1.3	-0.5	-3.2	0.4
C[C@@H](O)C#Cc1ccc([C@@H]2[C@H](CO)N3CCCCN(S(=O)(=O)Cc4ccccc4)C[C@@H]23)cc1	-4.4	0.5	0.2	x	x	x
Fc1cccc(-c2cc3nc4c(c(N5CCC6(CC5)OCCO6)n3n2)CCCC4)c1	52.0*	x	x	3.0	44.9	x
COc1cccc(-c2ccc3c(c2)[C@@H]2[C@@H](CCN2C(=O)NC2CCCC2)[C@@H](CO)N3C)c1	5.2	5.0	0.0	x	x	x
CCOc1ccc(OCc2ccc(C(=O)OCc3ccccn3)o2)cc1	x	x	x	2.3	4.9	32.9*
COc1cccc(N2CCN(c3nc(C)c(C)c(=O)[nH]3)CC2)c1	-9.7	0.2	0.0	-3.4	-8.9	-1.5
COc1cccc(-c2nc(=S)c3c(o2)CCCC3)c1	x	3.7	-0.1	5.6	x	11.0
O=C(Nc1ccccc1F)N1CC(=O)N2[C@H](CO)[C@H](c3ccc(C#CC4CCCC4)cc3)[C@H]2C1	x	3.2	x	x	x	x
CC(=O)N1[C@H](CO)[C@@H](c2ccccc2)[C@H]1CN(C)S(=O)(=O)c1ccccc1	1.0	0.7	1.1	x	x	x
COc1ccc(C(=O)CCc2ccccc2)cc1	48.5*	-2.3	-0.2	4.2	98.3*	13.7
Cc1noc(NS(=O)(=O)c2ccc(N/C=C\C(=O)c3ccccc3)cc2)c1C	x	-3.2	x	3.8	-4.1	-0.9
Cc1cc(Nc2ccccc2)n(C(=O)c2ccc(Cl)cc2)n1	52.9*	-6.8	0.1	2.6	13.7	x
O=C(CNC(=O)c1ccc(Cl)cc1)NNC(=O)c1ccc(Br)cc1	-3.6	-1.3	-0.1	-1.1	4.5	55.2*
C=CCN1C(=O)[C@@H](CC(=O)N2CCN(C(=O)OCC)CC2)[C@]2(C(=O)OC)CCCCC=C12	x	x	x	-2.6	x	x
COc1ccc(/C=C2/CCc3ccccc3C2=O)cc1OC	17.7	x	x	1.3	19.0	50.1*
Clc1nc(Nc2ccccc2)nc(Nc2ccccc2)n1	u	x	x	1.7	21.1	49.4*
O=C(O)c1ccccc1C(=O)NNc1ccc(Cl)cc1Cl	x	-1.0	43.8*	0.3	21.4	-3.9
COc1ccc(S(=O)(=O)Nc2ccc3c(c2)C(=O)N([C@@H](C)CO)C[C@@H](C)[C@@H](CN(C)S(=O)(=O)c2cccs2)OCCCC[C@@H](C)O3)cc1	8.5	-1.4	-0.3	x	x	x
CSc1ccc(C=NNc2ccc(S(=O)(=O)Nc3ccccc3C(=O)O)cc2[N+](=O)[O-])cc1	-0.8	7.0	0.3	-4.1	-4.6	-2.5
CSc1nsc(N/N=C/c2ccc3c(c2)OCO3)c1C#N	x	3.9	0.1	6.3	92.4*	22.5
C[C@H](CO)N1C[C@H](C)[C@H](CN(C)Cc2ccc(C(=O)O)cc2)OCCCC[C@H](C)Oc2ccc(NS(=O)(=O)c3ccc(F)cc3)cc2C1=O	1.8	-1.3	-0.3	x	x	x
C=CCNc1nc(Cl)nc(Nc2ccc([N+](=O)[O-])cc2)n1	x	-0.2	43.9*	1.2	-3.8	-5.4
CO[C@@H](CN(C)C(=O)c1ccccc1F)[C@H](C)CN([C@@H](C)CO)S(=O)(=O)c1ccc(C)cc1	-2.1	-0.3	0.2	x	x	x
c1ccc(OCCSc2nc3ccccc3[nH]2)cc1	x	x	x	2.6	87.6*	x
COc1cc(NC(=O)c2ccc(N3CCCC3=O)cc2)cc(OC)c1	59.0*	1.0	-0.1	-0.9	61.7	-2.1
SMILES	esBAF inh	AF4-AF9 inh	FGF22 binding	SMARCA2 act	MITF TRPM1 HTS	Wnt act
O=C(COC(=O)c1c[nH]c2ccccc12)NC1CCCC1	16.4	1.9	0.2	-0.7	-4.4	4.0
c1cc2c(cc1CNc1ccc(N3CCOCC3)cc1)OCO2	68.8*	16.4	-0.2	0.7	74.6	7.7
COC(=O)c1ccc(COc2cc(C)ccc2C)o1	70.0*	-7.5	-0.1	0.4	81.5*	6.8
CCC(C)N1C(=O)S/C(=C/c2ccc(N3CCOCC3)cc2C)C1=O (stereo unspecified)	x	26.3*	0.1	0.8	90.8*	0.9
COc1ccc(-c2cn(CCC(=O)O)c(-c3ccncc3)n2)cc1	-0.9	2.5	-0.1	0.3	1.1	0.5
COC(=O)c1ccc(COc2ccc(C)c(C)c2)o1	58.5*	-2.6	0.0	2.0	u	2.8
Cc1ccc(NCC(=O)N/N=C/c2cc3ccccc3nc2Cl)cc1	61.1*	x	x	7.0	x	x
CN(C)CC(=O)N1[C@H](C(=O)NC2CCC2)[C@@H](CO)[C@@H]2Cn3c(ccc(-c4ccccc4)c3=O)[C@@H]21	-2.1	0.1	0.1	x	x	x
CCOc1ccccc1N1CCN(C(=S)NCc2ccccc2)CC1	-4.4	-21.3	-0.1	-0.2	-3.4	-1.0
Cc1ccc(C2c3c(-c4ccccc4)n[nH]c3C(=O)N2c2ccccc2)cc1 (stereo unspecified)	x	x	0.3	-4.2	x	-1.8
CCNC(=O)[C@H]1[C@H](CO)[C@H]2Cn3c(cccc3=O)[C@@H]1N2CC1CCOCC1	x	-3.0	x	x	x	x
Nc1ncnc(N)c1N=Nc1ccccc1	-19.5	-2.5	0.2	6.6	-14.9	1.1
COc1cc(/C=C/C(=O)Nc2ccc(OC)c(S(=O)(=O)N3CCOCC3)c2)ccc1OC(F)F	16.1	2.2	1.6*	-6.2	-6.8	-2.9
CCOc1ccc(C(=O)Nc2ncccc2Cl)cc1	65.9*	-1.5	0.1	2.1	72.5	x
CCOC(=O)C1(Cc2cccc(OC)c2)CCCN(C(=O)CNC(C)=O)C1 (stereo unspecified)	64.6*	-1.5	-0.1	7.1	64.2	10.2
CCC(=O)N1CC2(C1)[C@H](c1ccccc1)[C@@H](CO)N2CC1CCOCC1	x	-1.0	0.3	x	x	x
COc1cc(OC)cc(C(=O)Nc2ccc(S(=O)(=O)Nc3cc(C)nc(C)n3)cc2)c1	x	x	x	-0.7	x	x
CSc1ccc(/C=N/n2c(C)nnc2C)cc1	-2.6	0.1	0.2	-4.7	-3.8	-8.7
CSC1=NC(=O)/C(=C/c2ccc(SC)cc2)S1	x	0.4	43.2*	5.3	6.1	19.8
O=C(NCC1CCCO1)c1ccc2nc(N3CCCCC3)sc2c1 (stereo unspecified)	38.3	8.4	0.3	3.4	48.9	29.6
CCN(CC)c1ccc2cc(C(C)=O)c(=O)oc2c1	x	x	x	3.8	12.3	27.6
c1cncc(-c2nc3c(ccc4ccccc43)[nH]2)c1	52.2*	6.2	1.0	5.7	12.9	13.2
C[C@@H]1CCCCO[C@@H](CN(C)Cc2ccc(Cl)c(Cl)c2)[C@H](C)CN([C@@H](C)CO)C(=O)c2cc(N(C)C)ccc2O1	x	40.2*	0.1	x	x	x
C(=N\Nc1nc2ccccc2[nH]1)/c1ccc2c(c1)OCCO2	x	x	0.3	-7.1	x	34.7*
